Measured values taken from PubChem BioAssay (EPA / NIEHS).
Inconclusive results are not listed. The source made the active and inactive calls. The calls were made as follows, unless noted: active = hit-call score of the fitted dose curve at least 0.9, where 1 is the maximum; inconclusive = response in the unintended direction; inactive = score below 0.9.

Legend:
[1] = Tanguay_ZF_120hpf_BRAI_legacy: (Legacy) Oregon State University Tanguay Lab 120 Hour Post-fertilization zebrafish Assay for Brain Malformation (AID 2283641)
In short: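 Static exposure of staged wild-type embryos until 120 hpf, kept at 28C with light excluded and final DMSO of 0.64% (vol/vol). Presence or absence of brain malformation was noted under brightfield; mortality precluded scoring.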

[2] = Tanguay_ZF_120hpf_SOMI_legacy: (Legacy) Oregon State University Tanguay Lab 120 Hour Post-fertilization zebrafish Assay for Somite Malformation (AID 2283647)
In short: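 Somitogenesis defects are recorded as binary calls in whole larvae at 120 hpf after continuous static chemical exposure starting at 6 hpf in dechorionated 5D embryos. DMSO serves as negative control and baseline.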

[3] = Tanguay_ZF_120hpf_CFIN_legacy: (Legacy) Oregon State University Tanguay Lab 120 Hour Post-fertilization zebrafish Assay for Caudal Fin Malformation (AID 2283649)
In short: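 Single dechorionated 5D wild-type embryos are dosed at 6 hpf (final DMSO 0.64%) and held statically at 28C. Caudal fin malformation is recorded as present or absent at 120 hpf under brightfield, excluding dead embryos.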

[4] = Tanguay_ZF_120hpf_PIG_legacy: (Legacy) Oregon State University Tanguay Lab 120 Hour Post-fertilization zebrafish Assay for Pigmentation Malformation (AID 2283650)
In short: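 Pigment malformation recorded as a binary call at 120 hpf in zebrafish (Tropical 5D) exposed singly from 6 hpf after pronase dechorionation. Static, sealed, 28C exposure, 0.64% DMSO; mortality excludes scoring; positive-direction fit against DMSO.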

[5] = Tanguay_ZF_120hpf_CIRC_legacy: (Legacy) Oregon State University Tanguay Lab 120 Hour Post-fertilization zebrafish Assay for Circulatory Malformation (AID 2283651)
In short: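 Static exposure, 6–120 hpf, 28C, sealed and dark; one dechorionated 5D embryo/well; DMSO 0.64% v/v final. Binary circulation endpoint by brightfield; dead embryos not scored.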

[6] = read-out: solute carrier (SLC22A6), SLC22A6 (gene 9356); assay: LTEA_HepaRG_SLC22A6: Life Technologies and Expression Analysis (LTEA) Assay for solute carrier (SLC22A6) using HepaRG (AID 2283653; active = hit-call score of the fitted dose curve at least 0.9, where 1 is the maximum; inactive = score below 0.9); settings: mRNA level, 48 h; actives raise or lower the signal
In short: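 Gene-expression endpoint in HepaRG hepatic cells: duplicate 8-point concentration-response, highest 100 uM, 48 h treatment in serum-free medium with 0.5% DMSO. SLC22A6 expression measured by qRT-PCR, normalised to ACTB/GAPDH/POLR2A.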

[7] = Tanguay_ZF_120hpf_SWIM_legacy: (Legacy) Oregon State University Tanguay Lab 120 Hour Post-fertilization zebrafish Assay for Swim Bladder Malformation (AID 2283654);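 also: swim bladder malformation in each larva scored yes or no under brightfield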
In short: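 Scoring is binary for swim bladder defects at 120 hpf, by brightfield inspection of zebrafish larvae. Embryos were exposed singly from 6 hpf after pronase dechorionation, at 28C with 0.64% DMSO; mortality excluded scoring.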

[8] = Tanguay_ZF_120hpf_NC_legacy: (Legacy) Oregon State University Tanguay Lab 120 Hour Post-fertilization zebrafish Assay for Notochord and Tail Malformation (AID 2283656)
In short: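 Binary notochord-distortion calls, made by brightfield inspection, form the read-out; activity is fitted in the positive direction against DMSO. Exposure ran statically from 6 to 120 hpf at 28C with 0.64% DMSO.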

[9] = read-out: solute carrier (SLC10A1), SLC10A1 (gene 6554); assay: LTEA_HepaRG_SLC10A1: Life Technologies and Expression Analysis (LTEA) Assay for solute carrier (SLC10A1) using HepaRG (AID 2283657; active = hit-call score of the fitted dose curve at least 0.9, where 1 is the maximum; inactive = score below 0.9); settings: mRNA level, 48 h; actives raise or lower the signal
In short: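 SLC10A1 transcript measured by TaqMan qRT-PCR, housekeeping-normalised, after 48 h chemical treatment of human HepaRG cells. Eight concentrations (half-log, max 100 uM, 0.5% DMSO vehicle) in duplicate; fitted bidirectionally against DMSO baseline.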

[10] = read-out: matrix metalloproteinase-1 (MMP1), MMP1 (gene 4312); assay: LTEA_HepaRG_MMP1: Life Technologies and Expression Analysis (LTEA) Assay for matrix metalloproteinase-1 (MMP1) using HepaRG (AID 2283658; active = hit-call score of the fitted dose curve at least 0.9, where 1 is the maximum; inactive = score below 0.9); settings: mRNA level, 48 h; actives raise or lower the signal
In short: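 In this screen, human liver HepaRG cultures receive each chemical in duplicate for 48 h (top 100 uM, 0.5% DMSO). MMP1 expression is then quantified by TaqMan qRT-PCR with ACTB/GAPDH/POLR2A normalization.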

[11] = read-out: ABC Transporter (ABCB1), ABCB1 (gene 5243); assay: CLD_ABCB1_6hr: CellzDirect (CLD) Gene Expression Assay for ABC Transporter (ABCB1) at 6 hours (AID 2283659);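 also: hits raise ABCB1 transcript above the DMSO vehicle baseline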
In short: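 ABCB1 transcript measured by quantitative nuclease protection assay, chemiluminescent read-out, 6 h after dosing human hepatocyte cultures (0.2% DMSO vehicle, daily redosing). Activity fitted as increase over DMSO baseline; cytotoxicity flagged by phase-contrast morphology.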

[12] = read-out: xenobiotic metabolism (CYP1A1), CYP1A1 (gene 1543); assay: CLD_CYP1A1_6hr: CellzDirect (CLD) Gene Expression Assay for xenobiotic metabolism (CYP1A1) at 6 hours (AID 2283661);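 as to AC50: potency for transcript induction above DMSO vehicle baseline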
In short: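 Read-out 6 h post-dose: qNPA chemiluminescent quantitation of transcript induction against 0.2% DMSO. Cells were cultured primary human hepatocytes from two separate donor preparations; phase-contrast morphology annotated apparent cytotoxicity.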

[13] = Tanguay_ZF_120hpf_TR_legacy: (Legacy) Oregon State University Tanguay Lab 120 Hour Post-fertilization zebrafish Assay for Touch Response (AID 2283667)
In short: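 Binary touch-response endpoint in larvae at 120 hpf after static waterborne exposure from embryo stage (28°C, 0.64% DMSO vehicle, 5 uM trimethyltin chloride as positive control); embryos dead at 24 or 120 hpf excluded; fitted as gain versus DMSO.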

[14] = read-out: sulfotransferase (SULT2A), SULT2A1 (gene 6822); assay: CLD_SULT2A_6hr: CellzDirect (CLD) Gene Expression Assay for sulfotransferase (SULT2A) at 6 hours (AID 2283669);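 also: hits raise transcript level above the DMSO vehicle baseline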
In short: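 Measured 6 h after dosing, SULT2A1 mRNA in human hepatocyte lysates was quantified by S1 nuclease protection with chemiluminescent detection. Increases fitted against 0.2% DMSO vehicle baseline; phase-contrast cytotoxicity recorded yes/no.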

[15] = Tanguay_ZF_120hpf_PFIN_legacy: (Legacy) Oregon State University Tanguay Lab 120 Hour Post-fertilization zebrafish Assay for Pectoral Fin Malformation (AID 2283648);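 also: each larva judged yes or no for fin defect by brightfield with dead larvae skipped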
In short: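 Pectoral fin malformation was recorded as a binary endpoint at 120 hpf in wild-type Tropical 5D larvae, which had been dechorionated and exposed statically from 6 hpf at 28C in 0.64% DMSO. Dead embryos were excluded.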

[16] = read-out: Broad substrate specificity ATP-binding cassette transporter ABCG2 (Homo sapiens) (UniProt Q9UNQ0); assay: CLD_ABCG2_6hr: CellzDirect (CLD) Gene Expression Assay for ABC Transporter (ABCG2) at 6 hours (AID 2283660)
In short: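 ABCG2 mRNA induction measured by qNPA chemiluminescence in human primary hepatocyte cultures, 6 h post-dose. Chemicals tested at several concentrations against a 0.2% DMSO vehicle; positive-direction fit relative to DMSO.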

[17] = read-out: kallikrein-3 (KLK3), KLK3 (gene 354); assay: LTEA_HepaRG_KLK3: Life Technologies and Expression Analysis (LTEA) Assay for kallikrein-3 (KLK3) using HepaRG (AID 2283652; active = hit-call score of the fitted dose curve at least 0.9, where 1 is the maximum; inactive = score below 0.9); settings: mRNA level, 48 h; actives raise or lower the signal
In short: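 KLK3 transcript levels were measured by TaqMan qRT-PCR with normalisation to three housekeeping genes. HepaRG cultures received chemicals for 48 h at up to 100 uM (half-log, 8 points, 0.5% DMSO vehicle), fitted in both directions against DMSO.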

[18] = CCTE_Simmons_CellTiterGLO_HEK293T: Viability Assessment in CCTE's Assays for Thyroperoxidase (TPO) Inhibition, Simmons Lab (AID 2283665)
In short: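 Luminescent ATP readout (CellTiter-Glo, 20 min at room temperature) after 24 hr exposure of HEK293T cells to 5 nM–87.5 uM final compound; signal loss relative to DMSO vehicle indicated cytotoxicity; dichlone titrated as positive control.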

[19] = read-out: xenobiotic metabolism (CYP1A2), CYP1A2 (gene 1544); assay: CLD_CYP1A2_6hr: CellzDirect (CLD) Gene Expression Assay for xenobiotic metabolism (CYP1A2) at 6 hours (AID 2283663)
In short: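 mRNA levels quantified by quantitative nuclease protection assay with chemiluminescence, 6 h after dosing human primary hepatocyte cultures (two donors) across several concentrations, vehicle 0.2% DMSO. Induction fitted upward versus DMSO; phase-contrast cytotoxicity annotated.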

Measured: AC50

Chain of Broad substrate specificity ATP-binding cassette transporter ABCG2 (Homo sapiens) (Q9UNQ0 whole entry, looked up): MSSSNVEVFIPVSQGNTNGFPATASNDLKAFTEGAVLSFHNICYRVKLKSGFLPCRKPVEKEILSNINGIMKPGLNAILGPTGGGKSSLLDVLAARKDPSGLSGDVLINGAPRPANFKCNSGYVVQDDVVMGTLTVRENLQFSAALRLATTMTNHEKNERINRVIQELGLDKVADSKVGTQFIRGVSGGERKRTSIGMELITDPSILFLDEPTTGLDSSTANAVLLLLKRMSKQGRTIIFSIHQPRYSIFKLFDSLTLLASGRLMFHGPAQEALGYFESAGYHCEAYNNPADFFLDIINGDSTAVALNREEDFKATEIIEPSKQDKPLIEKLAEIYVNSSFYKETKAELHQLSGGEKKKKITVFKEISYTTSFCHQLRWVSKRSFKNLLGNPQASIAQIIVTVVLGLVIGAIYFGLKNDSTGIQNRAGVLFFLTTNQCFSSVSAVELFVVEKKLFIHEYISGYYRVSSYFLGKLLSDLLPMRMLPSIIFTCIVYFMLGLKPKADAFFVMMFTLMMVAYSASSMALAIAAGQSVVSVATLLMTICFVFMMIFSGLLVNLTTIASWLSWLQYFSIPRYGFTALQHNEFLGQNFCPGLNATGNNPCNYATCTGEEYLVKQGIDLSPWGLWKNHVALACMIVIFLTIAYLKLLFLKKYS

CN(C)C(=O)Nc1ccc(Cl)c(Cl)c1
active: [9] 52.8 µM | [12] 3.97 µM
not listed: [15] | [16] | [17] | [18] | [19]
inactive: all other assays above

CCCN(CCC)C(=O)SCC
not listed: [5] | [6] | [9] | [10] | [17] | [18] | [19]
inactive: all other assays above

Cc1nn(C)c(Oc2ccccc2)c1C=NOCc1ccc(C(=O)OC(C)(C)C)cc1
inactive: [1] | [2] | [3] | [4] | [5] | [7] | [16] | [13] | [14]

O=C(c1ccccc1)C1CCCCC1
inactive: [1] | [2] | [15] | [3] | [4] | [5] | [7] | [8] | [13]

CC(C)(C)[C@@H](O)[C@@H](Cc1ccc(Cl)cc1)n1cncn1
active: [12] 1.9 µM
not listed: [6] | [9] | [10] | [17] | [18] | [19]
inactive: all other assays above

COC(=O)c1ccccc1C(=O)O
not listed: [15] | [18] | [19]
inactive: all other assays above

CCOC(=O)[C@H](C)Oc1ccc(Oc2nc3ccc(Cl)cc3o2)cc1
inactive: [11] | [16] | [14]
active: [12] 3.97 µM

CCOC(=O)C(C)Oc1ccc(Oc2nc3ccc(Cl)cc3o2)cc1 (centres undefined)
not listed: [3] | [6] | [9] | [10] | [15] | [16] | [17] | [19]
inactive: all other assays above

CCC(O)=C1C(=O)CC(C(=O)O)CC1=O (centres undefined)
inactive: [11] | [16] | [12]

CCCOC(=O)c1ccc(C(=O)OCCC)nc1
active: [7] 1.97 µM
inactive: [4] | [8] | [11] | [16] | [18] | [13] | [14]

O=C(c1ccc(O)cc1O)c1ccc(O)cc1O
inactive: [1] | [2] | [3] | [5] | [8] | [18]

CCOC(=O)COc1cc(-n2ncc(C(F)(F)F)c(C)c2=O)c(F)cc1Cl
inactive: [2] | [3] | [4] | [5] | [7] | [8] | [11] | [12] | [13] | [14]

COC(=O)c1ccccc1S(=O)(=O)NC(=O)Nc1nc(OC(F)F)cc(OC(F)F)n1
inactive: [12]

COc1nc(C)nc(NC(=O)NS(=O)(=O)c2ccccc2OCCCl)n1
inactive: [11] | [12] | [14]

COC(=O)c1cccc(C)c1S(=O)(=O)NC(=O)Nc1nc(OCC(F)(F)F)nc(N(C)C)n1
active: [12] 5.2 µM
inactive: [16] | [14]

CCC(C)OC(=O)N1CCCCC1CCO (centres undefined)
not listed: [3] | [6] | [9] | [10] | [15] | [17] | [18]
inactive: all other assays above

COC(=O)CSc1cc(N=c2sc(=O)n3n2CCCC3)c(F)cc1Cl
active: [12] 2.66 µM
inactive: [1] | [4] | [5] | [7] | [8] | [11] | [16] | [13] | [14]
